# FBA Mtb inh = Mtb fructose-bisphosphate aldolase inhibition. purified M. tuberculosis FBA, fluorescence read-out. actives 2.3% (n = 360,000). inhibition, % at 1 µM. P9WQA3;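 note: 0% = vehicle and 100% = reference inhibitor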
# Mtb UGM inh = blocks M. tuberculosis UGM enzyme; P9WIQ1; purified UGM, fluorescence polarization probe displacement; inhibition, % at 10 µM; actives 0.06% (n = 320,000); in the data active = inhibition above about 10%, passing the limit was not always enough
# Target sequence (P9WIQ1 whole entry, looked up): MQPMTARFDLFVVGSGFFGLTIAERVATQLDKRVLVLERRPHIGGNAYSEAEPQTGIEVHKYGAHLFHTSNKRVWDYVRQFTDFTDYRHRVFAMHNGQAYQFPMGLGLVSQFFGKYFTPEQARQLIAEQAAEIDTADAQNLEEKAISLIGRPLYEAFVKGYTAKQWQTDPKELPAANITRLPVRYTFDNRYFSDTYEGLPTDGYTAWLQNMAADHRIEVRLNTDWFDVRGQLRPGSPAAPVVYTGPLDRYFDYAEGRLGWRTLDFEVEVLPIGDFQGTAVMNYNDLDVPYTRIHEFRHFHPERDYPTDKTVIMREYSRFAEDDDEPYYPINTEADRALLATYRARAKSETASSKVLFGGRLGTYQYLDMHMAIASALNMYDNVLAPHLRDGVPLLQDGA
# FadD28 binding = M. tuberculosis FadD28 bisubstrate binding inhibition. FadD28 bisubstrate probe binding, fluorescence polarization. inhibition, % at 12.5 µM. actives 0.22% (n = 360,000); in the data active = inhibition above about 8.5%, passing the limit was not always enough
# GDH-TPI counter-1 = inhibits GDH-TPI coupling enzymes, artifact for Mtb FBA screen; GDH-TPI coupled enzyme counterscreen, NADH absorbance; inhibition, % at 4.8 µM; actives 1.2% (n = 360,000); AID 588335; in the data active = inhibition above about 30%;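 note: 0% = DMSO wells and 100% = wells lacking the enzyme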
# Rv3671c protease = inhibitors of M. tuberculosis serine protease Rv3671c | inhibition, % at 5.96 µM | actives 0.048% (n = 320,000) | AID 2606; in the data active = inhibition above about 38%;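 note: extracellular domain of Rv3671c used as enzyme; 0% = enzyme with DMSO and 100% = no enzyme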
# Mtb bLac sens = beta-lactam sensitization of Mtb H37Rv. M. tuberculosis H37Rv growth with meropenem, percent inhibition. inhibition, % at 25 µM. actives 0.27% (n = 330,000); call rule not given here;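 note: growth measured after seven days incubation then overnight dye step; 0% = bacteria only wells and 100% = bacteria with antibiotic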
# Mtb FBA confirm = confirmation of M. tuberculosis fructose-bisphosphate aldolase inhibitors; shares compounds with FBA Mtb inh; purified M. tuberculosis FBA, fluorescence read-out; inhibition, % at 1 µM; actives 78% (n = 5,600); AID 651616;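 note: 0% = vehicle wells and 100% = reference inhibitor wells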
# GDH-TPI counter-2 = counter-screen for M. tuberculosis FBA inhibitors: GDH-TPI coupled enzyme inhibition. shares compounds with FBA Mtb inh. GDH-TPI coupled enzyme counterscreen, fluorescence. inhibition, % at 1 µM. actives 81% (n = 5,600). AID 652141; in the data active = inhibition above about 10%
# * hit, by the source's call; ? = inconclusive; nt = not tested or not shown; + = active, no number. Shown are actives, neighbours in structure and some others; about 3.7% of the full set was active somewhere. Cut-off read from the data, not from the text of the source, unless noted: active = inhibition above about 27%; inactive = the rest.
SMILES,FBA Mtb inh,Mtb UGM inh,FadD28 binding,GDH-TPI counter-1,Rv3671c protease,Mtb bLac sens,Mtb FBA confirm,GDH-TPI counter-2
Cc1cc(O)c(-c2cc(O)c(C)cc2O)cc1O,37.1*,0.7,0.7,-5.7,0.8,-8.0,103.9*,82.5*
O=C(NCc1ccccn1)c1coc(=O)c(Br)c1,78.4*,1.3,-0.6,12.2,2.3,-3.9,-4.4,-5.8
CCN(C(=O)COC(=O)c1ccco1)c1c(N)n(Cc2ccccc2)c(=O)[nH]c1=O,-0.7,-0.9,3.4,-6.2,-5.8,-2.3,nt,nt
CCC(C)(C)n1nnnc1C(C(C)C)N(Cc1ccco1)Cc1cc2cc3c(cc2[nH]c1=O)OCO3 (stereo unspecified),29.3*,6.1,0.1,8.7,2.3,0.0,51.9*,44.0*
CCCS(=O)(=O)NC(=O)C1(C)CCN1C(=O)Cc1ccc(Cl)cc1Cl (stereo unspecified),-0.6,nt,0.3,4.9,nt,nt,nt,nt
O=c1c2c(nc3c(-c4cccc(Br)c4)c[nH]n13)CCCC2,-2.9,2.5,-0.5,12.4,-4.2,86.7,nt,nt
Cn1c(COc2ccccc2)nnc1SCC(=O)Nc1nnc(C2CC2)s1,-3.0,nt,-1.3,15.4,nt,nt,nt,nt
CCC(C)NC(=O)c1ccc2c(c1)N(Cc1ccccc1)C(=O)CS2 (stereo unspecified),96.6*,-0.1,-1.0,4.4,5.7,2.9,68.3*,78.1*
Cn1c(N)c(S(=O)(=O)c2ccc(Br)cc2)c2nc3ccccc3nc21,106.8*,0.2,-1.7,28.6,-19.4,-0.4,18.7,18.2*
Cc1nn(CC(=O)Nc2ccc3c(c2)nc2n3CCN(C3CCCCC3)C2)c(=O)c2ccccc12,50.9*,0.6,-8.5,-1.2,-12.3,-0.1,129.6*,101.4*
C=CCSc1nnc(-c2sc(-c3ccccc3)nc2C)n1C,63.6*,1.1,0.5,12.8,-2.0,-14.1,2.3,-3.5
COc1ccc(NC(=O)c2cc(S(=O)(=O)N3CCCCC3)ccc2C)cc1S(=O)(=O)N1CCOCC1,-1.9,nt,-2.9,-6.9,nt,nt,nt,nt
COc1ccc(-c2cc3nc(-c4ccccc4)cc(N4CCCC(O)C4)n3n2)cc1 (stereo unspecified),79.0*,-1.4,-2.6,-7.6,-3.8,0.7,9.6,-3.9
CCN(CC)C(=O)OCCc1cc2ccccc2c(=O)o1,1.6,-0.9,-3.3,5.7,2.6,-4.2,nt,nt
CC(C)Cn1c(-c2cccs2)nc2ccccc21,50.8*,2.5,-7.8,4.6,-0.5,0.6,+,151.9*
CCCn1c(-c2cccs2)nc2c1c(=O)[nH]c(=O)n2Cc1ccccc1,32.5*,1.4,-3.2,5.7,-5.9,-1.6,130.5*,102.4*
COc1cccc(CNC(=O)COC(=O)/C=C/c2ccc(SC)cc2)c1,36.5*,-2.5,-0.1,13.7,-15.4,-2.7,+,+
COc1ccc(OC)c(NC(=O)c2cc3c(=O)n4ccccc4nc3n2C)c1,-2.7,-0.9,1.0,5.7,-4.6,7.6,nt,nt
COc1ccc(NC(=O)CCCN2C(=O)/C(=C\c3ccco3)SC2=S)cc1,1.0,-3.4,1.4,7.8,-7.8,-1.0,nt,nt
COc1ccc(OC)c(S(=O)(=O)NC(=O)C2(C)CCN2C(=O)Cc2ccccc2)c1 (stereo unspecified),0.9,nt,1.2,12.5,nt,nt,nt,nt
CCOc1ccc(S(=O)(=O)Nc2nc3ccccc3nc2-n2ccc(=NC(=O)c3cccs3)cc2)cc1,1.9,3.8,0.7,17.5,-10.1,1.1,nt,nt
CCCc1nc2ccc(C)cn2c1Cc1cccc(Cl)c1,27.2*,nt,-7.1,nt,nt,nt,+,167.8*
CC(=O)Nc1ccc(-c2ccccc2)s1,2.4,0.9,2.2,4.7,0.6,-4.4,nt,nt
Cc1nn(-c2ccccn2)c2nc(-c3cccs3)cc(C(=O)NCc3ccco3)c12,48.4*,1.9,-5.7,30.3,0.8,-9.1,58.5*,61.4*
O=C(C1CC=CCC1)N1CCCCCC1 (stereo unspecified),-0.5,nt,-1.4,-0.4,nt,nt,nt,nt
SMILES,FBA Mtb inh,Mtb UGM inh,FadD28 binding,GDH-TPI counter-1,Rv3671c protease,Mtb bLac sens,Mtb FBA confirm,GDH-TPI counter-2
O=CNc1ccc2c3c(cccc13)-c1ccccc1-2,78.8*,nt,0.3,6.8,nt,nt,69.5*,51.5*
Cc1cc(O)ccc1-c1cccc2nccn12,49.3*,nt,-6.2,-2.6,nt,nt,-4.1,-3.4
COc1cccc(N2CCN(C(=O)c3cc4c(OC)c(OC)c(OC)cc4[nH]3)CC2)c1,0.9,-0.1,-2.7,-8.0,-5.3,5.2,nt,nt
COc1cc(/C=N/c2oc(-c3ccccc3)cc2C#N)ccc1O,47.2*,2.0,1.0,48.2*,-8.2,1.0,+,+
CC(C)S(=O)(=O)N1CCCC(c2cc(C(=O)Nc3ccc(F)c(Cl)c3)no2)C1 (stereo unspecified),0.9,nt,-0.2,-4.8,nt,nt,nt,nt
N=c1c(S(=O)(=O)c2ccccc2)cc2c(=O)n3ccccc3nc2n1CCCN1CCOCC1,51.9*,0.8,-3.5,9.6,-1.1,2.5,48.1*,38.2*
CCOC(=O)Cn1c2ccccc2c2nc3ccccc3nc21,-0.7,-1.3,-3.0,14.6,3.1,19.4,nt,nt
COC(=O)[C@]1(Cc2ccccc2)N[C@H](CN(C)C(=O)Nc2ccc(C)cc2)[C@@H]2C(=O)N(C)C(=O)[C@@H]21,-1.8,1.8,0.7,6.4,2.6,-2.2,nt,nt
Cc1nnc2sc(-c3ccc(-c4ccc(Cl)c(C(F)(F)F)c4)o3)nn12,76.2*,-1.3,-27.9,14.8,-7.0,5.2,129.6*,115.0*
Nc1ccccc1-c1nc2ccccc2s1,51.2*,1.9,-0.3,6.2,2.3,10.0,196.8*,146.8*
Cn1ccc2c(-c3ccc4c(c3)OCCO4)cc3c(c21)C1CCC3O1 (stereo unspecified),109.0*,nt,2.4,nt,nt,nt,1.0,-4.3
O=c1cc(-c2cccnc2)oc2c1ccc1ccccc12,44.9*,2.0,-3.9,0.0,-1.6,93.8,+,186.3*
CCN1C(=O)CSc2ccc(C(=O)NCc3ccccc3)cc21,3.2,-2.2,1.1,-1.7,-5.8,-7.0,nt,nt
O=c1cc(-c2ccco2)oc2ccccc12,85.5*,nt,-2.4,28.1,nt,nt,7.4,1.5
COc1ccc(CN2C(=O)NC(=O)/C(=C\c3ccco3)C2=O)cc1,-0.1,1.1,?,3.1,-16.6,-4.2,nt,nt
CN(C)CCN(Cc1cc2cc3c(cc2[nH]c1=O)OCO3)C(=S)NCC1CCCO1 (stereo unspecified),50.3*,3.5,-0.1,21.7,-3.3,-11.6,-0.5,-3.9
CC(C)(C)N(Cc1ccccc1)C(=O)COC(=O)C1CC(=O)N(Cc2ccccc2)C1 (stereo unspecified),1.4,nt,-2.7,-5.7,nt,nt,nt,nt
Cc1coc2cc3oc(=O)c(CCC(=O)N4C[C@H]5C[C@@H](C4)c4cccc(=O)n4C5)c(C)c3cc12,17.1,1.0,0.2,11.8,-4.2,-3.2,nt,nt
CC1=CC(C)[C@H](/C=N/n2c(=O)[nH]c3c([nH]c4ccc(C)cc43)c2=O)C(C)C1 (stereo partly specified),52.7*,2.6,-2.1,0.6,6.0,-2.9,-1.3,-2.5
CC(=O)N1CC2(NC(=O)c3ccccc3N2)c2ccccc21 (stereo unspecified),80.4*,-0.2,-1.9,4.3,1.0,0.8,+,188.2*
Nc1c(C(=O)NCCCc2ccccc2)c2nc3ccccc3nc2n1Cc1cccs1,5.4,0.9,-11.2,-0.3,-19.1,-10.3,nt,nt
CCCCC(=O)N(C)c1c(C)nc2ccc(C(=O)N(C)Cc3ccco3)cn12,-0.9,nt,-0.2,9.1,nt,nt,nt,nt

# Bioassay records deposited in PubChem by several laboratories.
